High-throughput results: PubChem, National Center for Advancing Translational Sciences (NCATS)
Most compounds without a hit are left out; they make up all but 7.4% or so of the library.
SMN2 splice up = qHTS Assay for Enhancers of SMN2 Splice Variant Expression; HEK293 SMN2-luciferase splicing reporter, luminescence, 30-36 h; Potency, µM (titrated, usually from 46.1 µM), most hits filed as activators; hit rate 2.8% among 210,000; AID 1458, 2008; note: nearly all actives have a fitted effect of over 55% in size
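HEK293 cells carry an SMN2 […]–luciferase reporter in which exon 7 inclusion puts luciferase in frame. Cells were plated 10-12 h before compound addition, then incubated 30-36 h at 37C. ONE-Glo luminescence was read; sodium butyrate at 4.5 mM final served as control.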
Rab9 prom act = qHTS Assay for Rab9 Promoter Activators; Potency, µM (highest dose often 9.22 µM), most hits filed as activators; hit rate 2.8% among 320,000; AID 485297, 2010; Huh7 Rab9 promoter-luciferase reporter, luminescence, 24 h; note: nearly all actives have a fitted effect of over 60% in size
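Huh7 reporter line, Rab9 promoter upstream of luciferase. Compound exposure 24 h at 37 °C in reduced-serum medium with 10% FBS. Read-out: luminescence.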
FLuc modulator = qHTS profiling assay for firefly luciferase inhibitor/activator using purifed enzyme and Km concentrations of substrates (counterscreen for miR-21 project). Potency, µM (titrated, usually from 57.5 µM), hits mostly inhibitors. Luciferin 4-monooxygenase (Photinus pyralis), P08659. hit rate 6.9% among 360,000. purified FLuc, Km substrates, luminescence inhibition. AID 588342, 2011; note: nearly all actives have a fitted effect of over 55% in size
Target sequence (P08659 whole entry, looked up): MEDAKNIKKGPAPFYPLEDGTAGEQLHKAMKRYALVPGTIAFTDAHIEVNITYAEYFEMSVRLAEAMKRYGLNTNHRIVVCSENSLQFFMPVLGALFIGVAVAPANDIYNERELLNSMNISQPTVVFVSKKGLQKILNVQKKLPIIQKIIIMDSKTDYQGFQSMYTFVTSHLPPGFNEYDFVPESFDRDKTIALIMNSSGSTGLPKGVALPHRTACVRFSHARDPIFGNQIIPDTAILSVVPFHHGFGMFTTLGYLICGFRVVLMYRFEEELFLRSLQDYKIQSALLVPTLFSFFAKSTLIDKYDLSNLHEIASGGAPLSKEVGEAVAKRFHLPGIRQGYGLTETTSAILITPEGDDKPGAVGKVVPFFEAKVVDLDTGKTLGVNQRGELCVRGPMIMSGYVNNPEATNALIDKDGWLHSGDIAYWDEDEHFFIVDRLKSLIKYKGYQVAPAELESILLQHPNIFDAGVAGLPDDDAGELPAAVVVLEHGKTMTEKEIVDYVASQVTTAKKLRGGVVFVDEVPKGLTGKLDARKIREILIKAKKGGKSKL
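Biochemical qHTS of compounds, final roughly 60 µM downward over six points, against 10 nM purified firefly luciferase using Km concentrations of substrates (10 uM D-luciferin, 10 uM ATP) in Tris acetate pH 7.5 buffer; luminescence output.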
KinaseGlo FLuc = Counterscreen for Luciferase (Kinase-Glo TM) Inhibition; hit rate 0.28% among 200,000; Potency, µM (top dose mostly 38.3 µM), actives largely listed as inhibitors; Kinase-Glo luciferase, ATP luminescence, 8 min; AID 1379, 2008; Luciferin 4-monooxygenase (Photuris pensylvanica), Q27757; note: nearly all actives have a fitted effect of over 60% in size
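Luminescence was the read-out, taken after 8-minute incubation at ambient temperature. Luciferase turned over luciferin with 10 uM ATP in imidazole pH 7.2 buffer containing KCl, MgCl2, Tween 20 and BSA.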
NPC1 prom act = qHTS Assay for NPC1 Promoter Activators; Potency, µM (series often up to 9.22 µM), actives largely listed as activators; Huh7 NPC1 promoter luciferase reporter, 24 h; hit rate 2.4% among 320,000; AID 485313, 2010; note: nearly all actives have a fitted effect of over 60% in size
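Readout is luciferase luminescence, reflecting NPC1 promoter activation in stably transfected Huh7 cells after 24 h compound exposure at 37 °C in reduced-serum medium with 10% FBS.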
ELG1 genotoxic = qHTS screen for small molecules that induce genotoxicity in human embryonic kidney (HEK293T) cells expressing luciferase-tagged ELG1. HEK293T ELG1-luciferase reporter, luminescence, 16 h. Potency, µM (series often up to 46 µM), hits mostly activators. hit rate 1.3% among 330,000. AID 504466, 2011; note: nearly all actives have a fitted effect of over 60% in size
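16 hr compound incubation (37 °C, 5% CO2) of HEK293T cells carrying luciferase-tagged ELG1; luciferase then measured by ONE-Glo luminescence after 30 min at RT.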
Hits are given with their value; – = inactive; ? = inconclusive; · = no result given; [ ] = remark or other dose. Calls come from the whole dose curve; as a rule, active = well fitted curve in the direction sought with a large enough effect; inconclusive = small, poorly fitted or top-dose-only effect, or another doubt; inactive = no such curve, though single readings can be large; an effect the other way counts as inactive or inconclusive.

SMILES | SMN2 splice up | Rab9 prom act | FLuc modulator | KinaseGlo FLuc | NPC1 prom act | ELG1 genotoxic
COC(=O)c1ccc(C)cc1 | – | · | · | · | · | –
CCc1cc(C(=O)Nc2ncccc2O)sc1C | · | 2.5µM | 1.3µM | · | 1.1µM | 0.33µM
COC(=O)COc1cccc(NC(=O)c2cc(OC)cc(OC)c2)c1 | – | – | ? | – | – | –
CCc1ccc(Nc2cc(C)nc3nc(Cc4ccc(Cl)cc4)nn23)cc1 | – | · | – | · | · | ·
O=C(Cc1cccs1)NCc1ccc(Cl)cc1Cl | · | 2.82µM | 15.1µM | · | 3.16µM | ?
O=C(c1ccc(-c2ccc(Cl)cc2Cl)o1)N1CCOCC1 | 22.4µM | 3.16µM | 8.49µM | – | 3.16µM | ?
O=C(NCc1cccs1)c1cc2ccccc2o1 | – | – | 19µM | – | – | –
C[n+]1cccc(C(=O)N/N=C/c2ccc3c(c2)OCO3)c1 | · | – | – | · | – | –
CC1CC1C(=O)Nc1nc2ccc(S(C)(=O)=O)cc2s1 (stereo not given) | · | – | – | · | – | –
CCOC(=O)c1c(-c2ccc(OC)c(OC)c2)csc1NC(=O)c1ccc(C)cc1 | – | · | – | · | · | ·
COc1ccc(CC[N@+]2(C)COc3cc4oc(=O)cc(C)c4cc3C2)cc1OC | –[9.22 µM] | · | · | –[7.66 µM] | · | ·
CCCN(Cc1cccs1)C(=O)Nc1cc(C)ccc1OC | · | · | – | · | · | ·
CCOC(=O)c1c(NC(=O)c2cc(=O)c3ccc(C)cc3o2)sc(C)c1C | – | · | – | · | · | ·
Cc1ccc(NC(=O)N2CCC(CN3CCCC3)CC2)c(C)c1 | · | · | – | · | · | ·
C=CCN=c1scc(C)n1/N=C/c1ccc(O)c(O)c1 | 16µM | – | 27µM | – | – | ?
Cc1ccc(NC(=O)c2scc3c2CCCC3)cc1 | 1.4µM | 1.8µM | 0.48µM | – | 4µM | 1.8µM
COc1ccc(CCN2C(=O)c3[nH]nc(-c4ccccc4O)c3C2c2ccccc2)cc1 (stereo not given) | – | · | – | · | · | ·
O=c1[nH]c(SCc2ccccc2F)nc2ccccc12 | · | – | – | – | – | –
O=C(O)c1cccc(NC(=S)N/N=C/c2cccnc2)c1 | – | ? | 11µM | – | ? | ?
CCCCN(CCCC)CCNC(=O)c1cn(C)c2ccc(S(=O)(=O)N3CCOCC3)cc2c1=O | – | · | – | · | · | ·
CNc1nnc(-c2cccc(N(C)C)c2)s1 | 14µM | ? | 15µM | – | ? | 11µM
Oc1ccc2ccccc2c1N=Nc1ccccn1 | – | – | 15µM | – | ? | –
Cc1cc(C)c(NC(=O)C2CCN(c3nc4ccccc4n4cccc34)CC2)c(C)c1 | · | · | – | · | · | ·
COc1cc(Nc2nc3c(S(=O)(=O)c4ccc(C)c(C)c4)nnn3c3ccsc23)cc(OC)c1 | · | · | – | · | · | ·
COC(=O)c1cccc(NC(=O)c2ccc(OC)c(Cl)c2)c1 | ? | ? | 11µM | – | ? | –
SMILES | SMN2 splice up | Rab9 prom act | FLuc modulator | KinaseGlo FLuc | NPC1 prom act | ELG1 genotoxic
CCOC(=O)Cc1cc(=O)n(-c2nc3ccccc3s2)[nH]1 | – | – | 24µM | – | – | –
COc1ccc(CNC(=O)CCCN2C(=O)CCn3nc(-c4cn(C)c5ccccc45)cc32)cc1 | · | · | – | · | · | ·
CC(C)(C)c1ccc(-c2nnc(N)o2)cc1 | · | 2.82µM | 6.01µM | · | 2.82µM | ?
O=C(NC(=S)Nc1ccc2c(c1)OCCO2)c1ccccc1F | ? | 1.26µM | 5.36µM | – | 2.51µM | ?
CN1CCN(C(=O)/C=C/c2ccc(Cl)cc2)CC1 | · | – | – | · | – | –
CCOC(=O)c1cc(-c2ccc(OC)cc2)n(CCC(=O)Nc2cccc(C(C)=O)c2)c1C | · | · | – | · | · | ·
COc1ccc(N/C=C/C(=O)c2ccc(Oc3ncccn3)cc2)cc1 | – | – | 1.7µM | – | – | –
O=C1CCC(=O)N1c1ccc(-c2nc3ccccc3s2)cc1 | 10µM | 0.35µM | 0.54µM | – | 0.45µM | ?
CCc1cc2c(cc3c(=O)n(CC(=O)N4CCCCC4)ncn32)s1 | · | · | – | · | · | ·
CCc1cccc(NC(=O)c2cnc(SC)nc2-c2ccccc2)c1 | · | · | – | · | · | ·
COc1cccc(CNCCSc2nnnn2C)c1OCc1ccc(Cl)cc1 | – | · | – | · | · | ·
CC1(C)Cc2nc3sc4c(=O)[nH]cnc4c3cc2CS1 | ? | – | 13µM | – | – | ?
Cc1nc(N)sc1-c1csc(Nc2cccc(O)c2)n1 | · | – | 11µM | · | 3.5µM | ?
CCc1nnc(NC(=O)C2COc3ccccc3O2)s1 (stereo not given) | 11µM | 2.8µM | 12µM | – | 3.2µM | ?
COc1ccc(C(=O)/C=C/N(C)C)cc1OC | – | – | – | – | – | –
CCc1nn(CC(=O)Nc2c(C)cccc2C)c(=O)c2cc3sccc3n12 | – | · | – | · | · | ·
CC1CCCCN1C(=O)c1cc(-c2ccc(Br)cc2)on1 (stereo not given) | – | · | ? | · | · | ·
COc1cc(NC(=O)c2ccc3c(c2)OCCO3)ccc1NC(=O)c1cccs1 | – | – | 5.36µM | – | – | –
NC(=O)c1ccccc1NC(=O)c1ccc(-c2ccc(Br)cc2)o1 | – | · | · | · | · | ·
Cc1nc(-c2ccc(Cl)cc2)sc1C1(C)CC(c2c(Cl)cccc2Cl)=NO1 (stereo not given) | · | – | – | · | – | –
CC(=O)Nc1ccc2nc(SCC(=O)Nc3ccc(N4CCOCC4)c(Cl)c3)sc2c1 | ? | ? | 8.5µM | – | ? | –
O=C(Cc1ccccc1)Nc1ccc(N2CCCCC2)cc1 | 11.2µM | ? | 6.01µM | – | 1.78µM | 3.26µM
O=C(c1ccc(-c2nc3ccccc3s2)s1)N1CCOCC1 | · | ? | 0.38µM | ? | 0.089µM | ?
COc1ccc(NC(=O)c2cc(Br)c(Br)s2)cn1 | – | – | ? | – | – | –
COc1ccc(Cn2c(SCc3ccc(C(=O)NC4CCCC4)cc3)nc3cccnc32)cc1 | · | · | – | · | · | ·
SMILES | SMN2 splice up | Rab9 prom act | FLuc modulator | KinaseGlo FLuc | NPC1 prom act | ELG1 genotoxic
CCOC(=O)c1cc(-c2cc3ccccc3o2)n[nH]1 | – | – | 19µM | – | – | –
O=C(Nc1cnn(Cc2ccc(F)cc2)c1)c1noc2c1CCCC2 | – | 4µM | 15µM | – | ? | ?
CCc1ccc(C(=O)Nc2cccc(-c3nc4cc(C(C)C)ccc4o3)c2)cc1 | – | · | 2.7µM | · | · | ·
S=c1nc(NCCc2ccccc2Cl)c2ccccc2[nH]1 | · | 3.5µM | – | · | 3.2µM | –
N#CCC(=O)Nc1nc(-c2ccc3c(c2)OCCO3)cs1 | 12.6µM | 3.55µM | 7.57µM | – | ? | ?
CSc1ncccc1C(=O)Nc1cc(C)ccn1 | · | – | – | · | – | –
